Gal4-VP16 FLuc: inhibits Gal4-VP16 luciferase reporter, ROR gamma counter-screen; Drosophila S2 Gal4-VP16 UAS-luciferase, luminescence, 20 h; Potency, µM (series often up to 53.6 µM), for the others: at the top dose activity, negative = inhibition, actives largely listed as inhibitors; 3.5% of 310,000 active;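 further: Gal4-VP16 expression switched on by copper sulfate through the metallothionein promoter; potency means the concentration at half of the fitted maximal effect; nearly all actives have a fitted effect of over 50% in size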
DT40 TDP1 CPT: growth inhibition of DT40 Tdp1-/-;hTDP1 cells with camptothecin (screen for TDP1 inhibitors). chicken DT40 Tdp1-/-;hTDP1 cells + 20 nM CPT, ATP luminescence, 48 h. Potency, µM (top dose mostly 46.2 µM), for inactives: at the top dose activity change, negative = growth inhibition, actives largely listed as inhibitors. 12% of 420,000 active. AID 686979; further: potency means the concentration at half of the fitted maximal effect; nearly all actives have a fitted effect of over 55% in size
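Cell growth measured by CellTiter-Glo luminescence after a minimum 48 h, 37 C compound exposure with 20 nM CPT in Tdp1-knockout DT40 cells stably expressing hTDP1, seeded 400/well; qHTS titration format.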
ELG1 DNA repair: ELG1-dependent DNA repair inhibition | HEK293T ELG1-luciferase reporter, luminescence, 16 h; DNA damage induced by 5-fluorouridine | Potency, µM (top dose mostly 46.1 µM), without a hit: top-dose activity change, negative = inhibition, usual class: inhibitors | 2.3% of 330,000 active; further: potency means the concentration at half of the fitted maximal effect; nearly all actives have a fitted effect of over 55% in size
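Quantitative HTS, concentration-response format. 2,000 cells/well co-treated with 5-fluorouridine and compound, 16 hr in 5% CO2 at 37 °C; ONE-Glo luminescence read after 30 min.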
TDP1 cell noCPT: qHTS for Inhibitors of human tyrosyl-DNA phosphodiesterase 1 (TDP1): qHTS in cells in absence of CPT; DT40 Tdp1-/- hTDP1 cells, no CPT, ATP luminescence, 48 h; Potency, µM (doses to about 46.2 µM), inactives show at the highest dose activity change, negative = growth inhibition, usual class: inhibitors; 15% of 420,000 active; AID 686978, 2013; further: potency means the concentration at half of the fitted maximal effect; nearly all actives have a fitted effect of over 55% in size
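Cells were dispensed at 400 per well, compounds added by pin tool, plates incubated ≥48 hr at 37 °C, then CellTiter-Glo added for 30 min at room temperature before luminescence reading. Line: DT40 Tdp1-/- complemented with hTDP1; camptothecin omitted.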
IL1B secr inh: inflammasome signaling inhibition, IL-1 beta readout | THP-1 LPS/ATP IL-1B secretion, AlphaLISA, 16 h; active compounds read low | activity change, % at 57.5 µM | 4.7% of 360,000 active; in the data active means activity change below about -50%; inconclusive means mostly about -30% to -49%
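THP-1 cells pretreated 1 hr with compounds (up to 57.5 uM final), then stimulated with LPS (250 ng/mL final) plus ATP (1.25 mM final); secreted IL-1B measured by AlphaLISA after 16 hr, decreased signal indicating inhibition.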
RORgamma inh: inhibitors of mouse ROR gamma transcriptional activity; P51450; Drosophila S2 Gal4-RORgamma UAS-luciferase reporter, 20 h; Potency, µM (titrated, usually from 53.6 µM), for inactives: top-dose activity change, negative = inhibition, most hits filed as inhibitors; 5.4% of 310,000 active; AID 2551; further: potency means the concentration at half of the fitted maximal effect; nearly all actives have a fitted effect of over 60% in size
Target sequence (P51450 whole entry, looked up, the tested form may be a part): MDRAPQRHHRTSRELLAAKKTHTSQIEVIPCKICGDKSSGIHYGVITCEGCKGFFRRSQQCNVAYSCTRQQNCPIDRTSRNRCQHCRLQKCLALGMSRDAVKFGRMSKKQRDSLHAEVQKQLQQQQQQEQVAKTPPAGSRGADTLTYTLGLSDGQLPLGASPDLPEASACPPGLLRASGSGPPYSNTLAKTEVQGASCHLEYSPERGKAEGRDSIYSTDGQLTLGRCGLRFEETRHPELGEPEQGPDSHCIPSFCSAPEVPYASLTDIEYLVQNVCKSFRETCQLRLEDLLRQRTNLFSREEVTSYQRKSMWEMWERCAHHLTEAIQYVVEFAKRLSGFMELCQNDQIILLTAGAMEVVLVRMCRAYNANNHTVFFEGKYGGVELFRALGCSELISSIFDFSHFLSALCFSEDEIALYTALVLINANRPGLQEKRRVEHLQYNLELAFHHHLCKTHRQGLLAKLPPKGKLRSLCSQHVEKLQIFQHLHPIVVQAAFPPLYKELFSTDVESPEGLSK
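Schneider cells (Drosophila), stable Gal4 DBD–ROR gamma + UAS-luc; 1 hr cmpd preincubation; Cu2+ induction 700 uM final; 20 hr ambient; luminescence.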
Active calls of the source: *; ? = inconclusive; nt = not tested or not shown; [ ] = remark or other dose. Compounds with a hit are over-represented: about 21% of the library has one in this group of screens. Unless noted, the call rests on the fitted dose curve; in most records, active means well fitted curve in the direction sought with a large enough effect; inconclusive means small, poorly fitted or top-dose-only effect, or another doubt; inactive means no such curve, though single readings can be large; an effect the other way counts as inactive or inconclusive. On the % scale 0 is the no-effect control and ±100 the full control effect.

SMILES	Gal4-VP16 FLuc	DT40 TDP1 CPT	ELG1 DNA repair	TDP1 cell noCPT	IL1B secr inh	RORgamma inh
Fc1ccc2ncc3c(-c4ccccc4)n[nH]c3c2c1	nt	-4%	nt	-15%	nt	nt
O=C(NCC1(N2CCOCC2)CCCC1)c1cnn(-c2nccc(-c3cccs3)n2)c1C1CC1	nt	-2%[9.04 µM]	nt	-10%	nt	nt
CCc1nc2nc(C)cc(Nc3cc(C)ccc3C)n2n1	nt	?	nt	18µM*	nt	nt
CCC1=C2CC[C@H]3C(=O)NC(=O)[C@H]3[C@H]2[C@@]2(C)C(=NCCOC)OC(=O)N2C1=O	3%	nt	nt	nt	nt	-13%
COc1ccc(Nc2oc(COc3ccccc3F)nc2C#N)cc1	6%	?	14%	13µM*	-2	0%
CCc1ccc2[nH]c(=O)c(CN(Cc3ccccc3)C(=O)Nc3ccccc3OC)cc2c1	-2%	?	?	?	-59*	35%
O=C(Nc1cccc(NC(=O)c2cc([N+](=O)[O-])ccc2Cl)n1)c1cc([N+](=O)[O-])ccc1Cl	nt	7.3µM*	nt	9.2µM*	-100*	nt
O=C(NCc1ccc(F)cc1)C1CCN(c2ncnc3c2nc2n3CCCCC2)CC1	nt	-7%	nt	?	nt	nt
Clc1cccc(-c2nc(NCCCN3CCOCC3)c3ccccc3n2)c1	?	?	?	23µM*	?	?
O=C1OC(N2C(=O)CC[C@H]2C(=O)Nc2ccc3c(c2)OCO3)c2ccccc21 (some centres not stated)	-10%	1%	13%	7%	4	5%
Cc1cccc(N2CCN(C(=O)NC3CCCCC3)CC2)c1C	-7%	?	8%	-19%	-56*	?
CC(/C=N/n1c(COc2ccccc2)n[nH]c1=S)=C\c1ccco1	-19%	4%	-18%	-13%	nt	7.1µM*
Cc1nc2cnc(N3CCNCC3)nc2n(-c2ccccc2)c1=O	8%	-8%	nt	4%	nt	-9%
C[C@@H]1CN([C@@H](C)CO)C(=O)c2cc(NS(=O)(=O)c3ccc(F)cc3)ccc2O[C@@H](C)CCCCO[C@H]1CN(C)C(=O)NC1CCCCC1	nt	23µM*	nt	?	-12	nt
COc1cc(C(=O)NCC(c2ccc(F)cc2)N2CCOCC2)ccc1OCc1ccccc1Cl (configuration not stated)	nt	?	?	?	-60*	nt
CN(C)c1ccc(C=NNC(=O)c2cccc3ccccc23)c(Cl)c1	nt	5.2µM*	nt	4.1µM*	35	nt
COc1ccc2[nH]c3c(c2c1)CCN1C(=O)C(CC(=O)NCc2ccc(OC)c(OC)c2)C[C@H](C(=O)N2CCOCC2)[C@@]31C (some centres not stated)	nt	1%	?	-15%	-6	nt
COC(=O)c1sc(-c2cccs2)cc1NC(=O)/C=C/C(=O)O	?	?	2%	15µM*	-92*	-90%
Nc1ccccc1SC/C=C/CSc1ccccc1N	5%	5%	25%	0%	?	36%
COCCNC(=O)C1CCCN(Cc2ccccc2-c2ccccc2)CC1 (configuration not stated)	nt	5%	nt	-14%	22	nt
c1cc2c3c(cccc3c1)-c1cnccc1-2	nt	15%	nt	-24%	-66*	nt
CCN(CC)C1CC(=O)N(c2cccc(Cl)c2)C1=O (configuration not stated)	?	?	-6%	23µM*	-8	-18%[1.91 µM]
COCCn1c(=S)[nH]c2cc(C(=O)N3CCN(c4cccc(Cl)c4)CC3)ccc2c1=O	?	21µM*	?	4.1µM*	-16	11µM*
CC1CCN(C(=O)C2CCN(c3ncnc4c3nc3n4CCCCC3)CC2)CC1	-2%	?	-3%	23µM*	8	30%
COc1cc2c(cc1OC)C(c1ccccc1C(F)(F)F)CC(=O)N2 (configuration not stated)	7%	-3%	-3%	?	-53*	?
SMILES	Gal4-VP16 FLuc	DT40 TDP1 CPT	ELG1 DNA repair	TDP1 cell noCPT	IL1B secr inh	RORgamma inh
COC(=O)C1=C(C)N(Cc2ccccc2)C(=NCc2ccc(OC)cc2)N[C@H]1c1ccc(Br)cc1	0%	nt	nt	nt	nt	-8%
COc1ccc(COC(=O)N/N=C2/C[C@@H](O)[C@@H](O)[C@@H]3[C@@H]4C(=O)N(C(C)(C)C)C(=O)[C@H]4CC[C@H]23)cc1	4%[10 µM]	nt	nt	nt	nt	-11%[10 µM]
C=C(C)CC1(c2ccccc2)Oc2ccccc2-c2nc3cc(Cl)c(Cl)cc3nc21 (configuration not stated)	-1%[10 µM]	nt	nt	nt	nt	-22%[10 µM]
CSc1nnc(CSCc2ccc(Cl)cc2Cl)n1-c1ccccc1	0%	?	-6%	20µM*	-16	-12%
COc1cc2c(cc1OC)C(c1ccccc1)N(C(=O)CCl)CC2 (configuration not stated)	?	3.3µM*	?	2.9µM*	-96*	25µM*
COc1ccc2[nH]c(=O)c(CN(CC3CCCO3)C(=S)Nc3ccccc3)cc2c1 (configuration not stated)	-19%	?	-2%	?	-16	-9%
COc1ccc(C=C(C(C)=O)C(=O)c2ccccc2)cc1	nt	?	nt	?	-94*	nt
COc1ccc(-c2nn(-c3ccccc3)cc2/C=N/O)cc1OC	1.8µM*	?	-14%	26µM*	-11	1µM*
COc1cc(C2C=C(Nc3ccccc3)C(=O)N2c2ccccc2)ccc1O (configuration not stated)	9%	?	?	?	?	9%
Cc1ccc(S(=O)(=O)c2cn(C)c3cc(N4CCCCCC4)c(F)cc3c2=O)cc1	nt	?	nt	16µM*	nt	nt
CCOc1ccc(C(=O)NCC(=O)Nc2cc(C)ccn2)cc1OCC	nt	2%	?	24%	?	nt
Cc1cccc(NS(=O)(=O)c2cccc(C(=O)NCC(c3ccc(F)cc3)N3CCOCC3)c2)c1 (configuration not stated)	nt	?	nt	?	-15	nt
O=C(c1ccncc1)c1ccc(N2CCN(C3CC(=O)N(Cc4cccs4)C3=O)CC2)cc1 (configuration not stated)	?	16µM*	?	23µM*	-3	6%
C/C(=N/NC(=O)C1CCCC1)c1ccc(NC(=O)C(F)(F)F)cc1	11%	nt	?	nt	nt	9%
COc1ccccc1NS(=O)(=O)c1cc(NC(=O)CCC(=O)c2cccs2)ccc1Cl	-13%	?	?	?	-2	3%[10 µM]

From PubChem BioAssay
